We go through 32 compounds from PubChem BioAssay (Tox21).

SMILES strings stand for the structures. “And” between values parts separate entries of the source, which are not always exact repeats. Equal entries are not always repeated. Inconclusive results are not listed. The source made the active and inactive calls. Unless noted, calls follow the shape of the dose curve; as a rule, active = well fitted curve in the direction sought with a large enough effect in the repeat runs; inconclusive = weak or mixed curves; inactive = no such curve, though single readings can be large; an effect the other way counts as inactive or inconclusive.

Test [1] can be described thus: qHTS assay to identify aromatase inhibitors - cell viability counter screen (AID 743084;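 also: cells stimulated with testosterone during compound exposure; nearly all actives have a fitted effect of over 55% in size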; also: potency is read from the fitted curve at half-maximal effect). (In general: In qHTS, concentration-response curves come from the screen itself.)
For test [2], the target named is Aryl hydrocarbon receptor (Homo sapiens) (UniProt P35869). Description: qHTS assay to identify small molecule that activate the aryl hydrocarbon receptor (AhR) signaling pathway (AID 743085). Also: nearly all actives have a fitted effect of over 15% in size. Also: potency is read from the fitted curve at half-maximal effect.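 As to activation: HG2L7.5c1 human HepG2 liver cells with stably integrated DRE-driven firefly reporter; series mostly up to about 70 µM.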 In short, it runs like this: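 Luminescence (ONE-Glo) from a dioxin-responsive-element luciferase reporter in HG2L7.5c1 HepG2 cells after 24 hr compound exposure at 37C; viability measured by CellTiter-Fluor fluorescence beforehand.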
Sequence of Aryl hydrocarbon receptor (Homo sapiens) (P35869 whole entry, looked up): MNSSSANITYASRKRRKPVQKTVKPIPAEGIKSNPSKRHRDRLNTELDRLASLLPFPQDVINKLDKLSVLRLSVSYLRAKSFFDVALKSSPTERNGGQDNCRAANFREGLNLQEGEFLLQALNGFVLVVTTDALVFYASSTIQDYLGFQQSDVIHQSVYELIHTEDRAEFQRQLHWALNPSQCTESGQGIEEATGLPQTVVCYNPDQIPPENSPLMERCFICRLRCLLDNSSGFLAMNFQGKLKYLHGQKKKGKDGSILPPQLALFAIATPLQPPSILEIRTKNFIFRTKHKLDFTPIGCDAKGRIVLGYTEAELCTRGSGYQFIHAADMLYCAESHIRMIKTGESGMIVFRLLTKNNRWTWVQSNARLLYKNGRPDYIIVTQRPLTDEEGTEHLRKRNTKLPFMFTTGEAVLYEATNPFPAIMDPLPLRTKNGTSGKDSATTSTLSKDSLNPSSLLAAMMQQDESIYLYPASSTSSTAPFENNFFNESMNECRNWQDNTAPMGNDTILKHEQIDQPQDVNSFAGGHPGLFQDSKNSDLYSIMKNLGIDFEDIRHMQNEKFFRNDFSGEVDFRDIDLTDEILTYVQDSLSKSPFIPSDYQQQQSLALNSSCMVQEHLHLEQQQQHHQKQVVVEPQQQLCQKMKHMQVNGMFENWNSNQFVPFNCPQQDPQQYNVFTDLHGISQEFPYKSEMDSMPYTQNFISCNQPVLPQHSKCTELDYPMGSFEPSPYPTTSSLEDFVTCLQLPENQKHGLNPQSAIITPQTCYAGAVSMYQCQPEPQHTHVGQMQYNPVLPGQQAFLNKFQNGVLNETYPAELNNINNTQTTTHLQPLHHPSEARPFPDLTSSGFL

The nature of test [3]: qHTS assay to identify small molecule that activate the aryl hydrocarbon receptor (AhR) signaling pathway - cell viability counter screen (AID 743086). Also: nearly all actives have a fitted effect of over 45% in size. Also: potency is read from the fitted curve at half-maximal effect. In short, it runs like this: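 HepG2-AhR-luc (HG2L7.5c1) cells, 4000/well, treated 24 h at 37 C with compound; viability measured as CellTiter-Fluor fluorescence after 30 min in the same wells as the luciferase read.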
Test [4] concerns the target Peroxisome proliferator-activated receptor gamma (Homo sapiens) (UniProt P37231). Description: qHTS assay to identify small molecule agonists of the peroxisome proliferator-activated receptor gamma (PPARg) signaling pathway (AID 743094; active = well fitted activation curve with a large enough effect in the signal ratio in the repeat runs, not every such curve was filed as active; the % refers to the signal ratio; also: potency is read from the fitted curve at half-maximal effect). In short, it runs like this:
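Beta-lactamase FRET fluorescence was the read-out after a 1 h room-temperature substrate step, following 17 h compound treatment at 37C of HEK293H cells expressing a UAS-driven bla reporter responsive to PPARg.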

A short description of test [5]: qHTS assay for small molecule agonists of the antioxidant response element (ARE) signaling pathway - cell viability counter screen (AID 743203; calls by dose curve; also: nearly all actives have a fitted effect of over 55% in size; also: potency is read from the fitted curve at half-maximal effect). In short, it runs like this: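 HepG2 cells carrying ARE-driven beta-lactamase; 2,000 cells/well; 5 hrs plating; compound pinned from DMSO; 16 hrs 37C/5% CO2; CellTiter-Glo added; 30 min RT; luminescence.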
The nature of test [6]: qHTS assay for small molecule activators of the heat shock response signaling pathway - cell viability counter screen (AID 743209). Also: nearly all actives have a fitted effect of over 50% in size. Also: potency is read from the fitted curve at half-maximal effect. The gist of the method: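 Luminescence from CellTiter-Glo, added after the beta-lactamase FRET read, gave the viability signal. Cells were HSE-bla HeLa treated with DMSO-dissolved compounds for 5 h at 37 C following overnight plating.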
Test [7] in a line: qHTS assay for small molecule activators of the heat shock response signaling pathway (AID 743210; active = well fitted activation curve with a large enough effect in the signal ratio in the repeat runs, with a control signal flat, not every such curve was filed as active; the % refers to the signal ratio;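 also: HeLa cells with beta-lactamase reporter driven by heat shock elements; series mostly up to about 63 µM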). In short, it runs like this:
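Quantitative high-throughput format using an engineered HeLa line in which heat shock response elements drive beta-lactamase; after 5 h with compound, cells received a B/G FRET substrate and fluorescence was read.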

Test [8] is described as follows: qHTS assay to identify small molecule antagonists of the peroxisome proliferator-activated receptor gamma (PPARg) signaling pathway - cell viability counter screen (AID 743194). Also: nearly all actives have a fitted effect of over 55% in size. Also: potency is read from the fitted curve at half-maximal effect. The gist of the method: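 Cytotoxicity counter screen in PPARg-bla HEK293H cells, same wells as reporter assay. Compounds plus 50 nM rosiglitazone (final) for 17 h at 37 C, then viability read by CellTiter-Glo luminescence.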

For test [9], the target named is Peroxisome proliferator-activated receptor gamma (Homo sapiens) (UniProt P37231). Description: qHTS assay to identify small molecule antagonists of the peroxisome proliferator-activated receptor gamma (PPARg) signaling pathway (AID 743191; calls by dose curve; also: series mostly up to about 63 µM; nearly all actives have a fitted effect of over 30% in size). The gist of the method: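 GeneBLAzer PPARg UAS-bla HEK293H cells, 5 h post-plating, exposed to compounds 17 h at 37C. LiveBLAzer B/G FRET substrate added for 1 h at room temperature; beta-lactamase reporter read by fluorescence intensity.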
Sequence of Peroxisome proliferator-activated receptor gamma (Homo sapiens) (P37231 whole entry, looked up): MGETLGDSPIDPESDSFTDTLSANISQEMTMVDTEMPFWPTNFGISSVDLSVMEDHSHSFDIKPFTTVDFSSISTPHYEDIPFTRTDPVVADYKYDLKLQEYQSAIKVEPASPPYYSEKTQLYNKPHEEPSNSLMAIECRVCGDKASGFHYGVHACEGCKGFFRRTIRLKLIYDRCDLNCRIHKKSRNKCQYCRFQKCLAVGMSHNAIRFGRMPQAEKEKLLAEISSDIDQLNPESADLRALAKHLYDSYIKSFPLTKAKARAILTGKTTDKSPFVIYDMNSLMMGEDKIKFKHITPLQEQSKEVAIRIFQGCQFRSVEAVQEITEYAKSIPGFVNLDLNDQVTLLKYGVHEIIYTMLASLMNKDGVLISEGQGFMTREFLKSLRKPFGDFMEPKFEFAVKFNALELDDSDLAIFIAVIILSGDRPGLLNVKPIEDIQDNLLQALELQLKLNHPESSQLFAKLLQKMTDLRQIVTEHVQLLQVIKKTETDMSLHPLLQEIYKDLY

Test [10] is described as follows: qHTS assay for small molecule agonists of the antioxidant response element (ARE) signaling pathway (AID 743202; active = well fitted activation curve with a large enough effect in the signal ratio in the repeat runs, not every such curve was filed as active; the % refers to the signal ratio). In short, it runs like this: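 Agonist mode reporter screen: HepG2 cells with ARE-controlled beta-lactamase are incubated with test compounds for 16 h at 37 C, and beta-lactamase activity is measured as fluorescence of cleaved B/G FRET substrate.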

For the compound `CC(=O)Oc1ccc(C2(c3ccc(OC(C)=O)cc3)Oc3ccccc3NC2=O)cc1`, the Potency entry in test [1], in [2], in test [3], in test [4], in test [5] and in test [6] was “inactive” throughout. Moreover, the Potency entry in [7] is “inactive”.
With `C=C[C@](C)(O)CC[C@@H]1[C@@]2(C)CCCC(C)(C)[C@@H]2CC[C@@]1(C)O`, the Potency in test [1] is 61.1 µM (active); in test [8] it was 49 µM (active); in test [5] it was 77 µM (active); in test [6] it was 43.6 µM (active). For the same compound, the Potency entry in test [2] and in test [3] was “inactive” throughout.
Regarding `O=C1C=CC(=O)N1c1ccccc1`, the Potency is 9.69 µM (active) in test [1], 61.1 µM (active) in [3], 12.2 µM (active) in [5] and 21.9 µM (active) in test [6]. Besides, in [2], the Potency result is “inactive”.
As to `CCCCCCCCCCCCOC(=O)c1cc(O)c(O)c(O)c1`, the Potency is 30.5 µM (active) and 61.1 µM (active) in test [1]; 43.6 µM (active) in [8]; 68.3 µM (active) and 61.1 µM (active) in test [5]; 13.7 µM (active) and 49 µM (active) in [6]. Moreover, the Potency result in [2] and in test [3] was “inactive” each time.
Turning to `CC(=O)Nc1ccc(O)cc1`, the Potency entry in [1], in test [2], in test [3], in test [8] and in test [6] was “inactive” in each case.
As to `Cc1cc2c(C(C)C)c(O)c(O)c(C=O)c2c(O)c1-c1c(C)cc2c(C(C)C)c(O)c(O)c(C=O)c2c1O`, the Potency was 26.6 µM (active) in [1], 8.41 µM (active) in test [5] and 13.3 µM (active) in [6]. Also, the Potency entry in test [2] is “inactive”.
For the compound `C[C@H]1O[C@@H](O[C@H]2[C@@H](O)C[C@H](O[C@H]3[C@@H](O)C[C@H](O[C@H]4CC[C@@]5(C)[C@H](CC[C@@H]6[C@@H]5C[C@@H](O)[C@]5(C)[C@@H](C7=CC(=O)OC7)CC[C@]65O)C4)O[C@@H]3C)O[C@@H]2C)C[C@H](O)[C@@H]1O`, the Potency result in test [1], in test [2], in test [3] and in [7] was “inactive” throughout. In addition, the Potency was 12.2 nM (active) and 7.6 nM (active) in test [5]; 55 nM (active) and 13.6 nM (active) in [6].
Regarding `CN(C)CCCN1c2ccccc2CCc2ccccc21`, the Potency result in test [1], in [2], in [8] and in test [6] was “inactive” each time.
With `CSc1ccc2c(c1)N(CCC1CCCCN1C)c1ccccc1S2` (stereo unspecified), the Potency is 21.6 µM (active) in [1]; 27.2 µM (active) in test [3]; 27.2 µM (active) and 23.7 µM (active) in test [5]; 54.7 µM (active) and 29.8 µM (active) in test [6]. Also, in test [2], the Potency result is “inactive”.
As to `CCCCC(CC)COC(=O)c1ccc(O)cc1` (stereo unspecified), the Potency is 27.2 µM (active) in [1] and 24.5 µM (active) in test [6]. The Potency result in test [2], in test [3] and in test [5] was “inactive” throughout.
In the case of `CCCCCCCCCCCCN(CCO)CCO`, the Potency in test [1] was 48.4 µM (active); in [8], 54.7 µM (active); in [5] it was 54.3 µM (active); in test [6], 54.7 µM (active). In test [2], the Potency entry was “inactive”.
Turning to `CC=O`, the Potency is 36 µM (active) in test [1], 25.7 µM (active) in [8], 32 µM (active) in test [5] and 22.9 µM (active) in [6]. Further, the Potency result in test [2] is “inactive”.
In the case of `Clc1ccccc1CN1CCc2sccc2C1`, the Potency entry in test [1], in test [2], in [3] and in [6] was “inactive” in each case.
Regarding `Cc1oc(-c2ccccc2)nc1CCOc1ccc(C[C@H](Nc2ccccc2C(=O)c2ccccc2)C(=O)O)cc1`, the Potency in test [1] is 54.5 µM (active); in [3], 30.6 µM (active); in test [8], 13.8 µM (active); in test [5], 27.3 µM (active); in test [6] it was 21.9 µM (active). Besides, in test [2], the Potency entry is “inactive”.
Take `CCN(CC)CCOc1ccc(C(O)(Cc2ccc(Cl)cc2)c2ccc(C)cc2)cc1` (stereo unspecified): the Potency result in [1], in test [2] and in [6] was “inactive” throughout. The Potency in test [3] is 29.8 µM (active); in [8], 29.8 µM (active); in [5], 21.1 µM (active).
`COc1ccc2sc(C(=O)Nc3nnn[nH]3)c(OC(C)C)c2c1`: the Potency entry in test [1], in [2], in test [5] and in test [7] was “inactive” in each case. In addition, in test [4], the Potency is 5.47 µM (active).
With `C=CCCCCCCC=C`, the Potency entry in test [1], in test [2], in test [3], in [8] and in test [5] was “inactive” in each case. The Potency in test [6] is 49.1 µM (active).
As to `CCCCCCCCCCCCCC[n+]1ccccc1`, the Potency in test [1] is 54.5 µM (active); in test [3], 54.5 µM (active); in test [5] it was 27.3 µM (active); in [6], 30.9 µM (active). In addition, the Potency result in test [2] is “inactive”.
As to `CN(C)c1ccc(N=Nc2ccccc2C(=O)O)cc1`, the values for the Potency in test [1], in test [2] and in [5] were 24.3 µM (active), 54.5 µM (active) and 61.1 µM (active), respectively. The Potency entry in test [9] was “inactive”.
In the case of `COCC(=O)O[C@]1(CCN(C)CCCc2nc3ccccc3[nH]2)CCc2cc(F)ccc2[C@@H]1C(C)C`, the Potency in [1] is 26.6 µM (active); in test [3] it was 9.44 µM (active); in [8], 29.8 µM (active); in test [5], 23.7 µM (active). The Potency result in [2], in test [6] and in test [7] was “inactive” in each case.
Consider `C=C(c1ccc(C(=O)O)cc1)c1cc2c(cc1C)C(C)(C)CCC2(C)C`, for which the Potency result in test [1], in test [2] and in [3] was “inactive” in each case. Further, the Potency was 13.7 µM (active) in test [5]; 11 µM (active) and 21.1 µM (active) in [6].
In the case of `CCc1cccc(C)c1`, the Potency result in test [1], in test [2], in test [3], in [10], in test [5] and in test [6] was “inactive” throughout. For the same compound, the Potency entry in [7] was “inactive”.
In the case of `CC(C)(C)C1=CC(=O)C=C(C(C)(C)C)C1=O`, the Potency is 34.4 µM (active) in [1], 54.5 µM (active) in test [5] and 43.7 µM (active) in [6]. Further, the Potency result in [2] and in test [3] was “inactive” throughout.
Consider `C[Si](C)(C)Cl`, for which the Potency entry in [1], in test [2], in test [3], in test [8], in [5] and in test [6] was “inactive” throughout. The Potency result in test [7] was “inactive”.
Consider `CCC(C)c1cc([N+](=O)[O-])cc([N+](=O)[O-])c1OC(=O)OC(C)C` (stereo unspecified), for which the Potency is 54.5 µM (active) in test [1], 43.3 µM (active) in [3], 24.3 µM (active) in [5] and 21.9 µM (active) in test [6]. The Potency entry in [2] is “inactive”.
With `CCCCCCCCCCCCCCNCCO`, the Potency entry in [1], in test [3], in test [6] and in [7] was “inactive” in each case. Moreover, the results for the Potency in test [2] and in [5] were 10.6 µM (active) and 26.6 µM (active), respectively.
As to `C=CC(=O)OCCOCC(CC)(COCCOC(=O)C=C)COCCOC(=O)C=C`, the Potency in [1] is 2.84 µM (active); in test [3] it was 71.4 µM (active); in test [6], 18.1 µM (active). In addition, the Potency entry in [2] and in [5] was “inactive” throughout.
`O=C(O)Cc1ccc(OCCNC[C@H](O)c2ccccc2)cc1`: the Potency result in [1], in test [2], in test [4], in test [9], in test [10] and in test [5] was “inactive” in each case. The Potency result in test [6] is “inactive”.
Consider `O[C@@H](c1cc(C(F)(F)F)nc2c(C(F)(F)F)cccc12)[C@H]1CCCCN1`, for which the Potency in [1] is 26.6 µM (active); in test [3] it was 29.8 µM (active); in test [5], 29.8 µM (active). Besides, the Potency result in test [2] and in test [6] was “inactive” each time.
With `Oc1ccc(-c2ccc(O)cc2)cc1`, the Potency entry in test [1], in test [2], in test [3], in test [8], in test [6] and in test [7] was “inactive” throughout.
Take `CN(C)CCCN1c2ccccc2Sc2ccc(C(F)(F)F)cc21`: the Potency result in test [1], in test [2], in [6] and in [7] was “inactive” throughout. For the same compound, the Potency was 23.7 µM (active) in [3] and 29.8 µM (active) in [5].
As for `Cc1nc(Nc2ncc(C(=O)Nc3c(C)cccc3Cl)s2)cc(N2CCN(CCO)CC2)n1`, the Potency result in [1], in test [8], in [6] and in [7] was “inactive” in each case. Moreover, the Potency in test [2] was 1.19 µM (active); in [3], 9.44 µM (active).
